± gives the standard deviation of the averaged measurements. Whole data set: some 33,000 sequences, median “E-score (dimensionless, -0.5 to 0.5)” near -0.046, cut for the highest 2% near 0.36. Only a selection was taken, and the highest values are over-represented in it overall.
System: T1, SpTbr T-box DNA-binding domain (GST fusion)
T1 sequence: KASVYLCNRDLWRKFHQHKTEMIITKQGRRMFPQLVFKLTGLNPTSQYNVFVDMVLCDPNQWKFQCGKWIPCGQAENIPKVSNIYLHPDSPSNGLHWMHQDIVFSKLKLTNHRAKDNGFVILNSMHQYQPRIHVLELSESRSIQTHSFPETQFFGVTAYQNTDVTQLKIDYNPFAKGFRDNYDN
Assay: PBM E-score of 8-mer (E-score (dimensionless, -0.5 to 0.5)); Tbr is Tbrain of the sea star Patiria miniata (Pm) or the sea urchin Strongylocentrotus purpuratus (Sp); higher = stronger binding preference
Conditions: the construct has about 5 more residues each side
Description: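 Universal protein-binding microarray (Agilent AMADID 016060, 60-bp probes with a 35-bp variable region) incubated with 200 nM GST-fused Strongylocentrotus purpuratus Tbr T-box DNA-binding domain (residues 362-554) in PBS pH 7.5. Scored for every ungapped 8-mer (given with its reverse complement) as E-score (range -0.5 to 0.5; >0.45 counts as bound) and Z-score of median probe intensity. Two replicate arrays (datasets 1 and 2).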
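Note: protein at 200 nM in PBS on universal double-stranded arrays.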

Sequence	PBM E-score of 8-mer
CTTTCACA	0.44384 ± 0.0002
ACTCGCAC	0.394 ± 0.035
CGTTTCCA	0.0866 ± 0.0024
GCGTGTAA	0.0697 ± 0.022
GCTGGGCC	-0.144 ± 0.0084
GAACAGTA	0.00048 ± 0.058
AACACGCT	0.185 ± 0.073
ATCACATA	0.251 ± 0.055
ACTCGTAC	-0.0977 ± 0.07
ATGGGAGC	-0.168 ± 0.01
GGATAGAC	-0.202 ± 0.041
TAAGGTAA	-0.107 ± 0.0024
CACTCAAG	0.106 ± 0.095
CCGCAAAG	-0.233 ± 0.015
GAGTGTCC	0.0603 ± 0.01
AACACACT	0.211 ± 0.022
CGGTGGCA	0.186 ± 0.053
GCCGTGAC	0.199 ± 0.011
CCCAACGG	-0.055 ± 0.1
AACCATGG	-0.0415 ± 0.0021
CAGCAACC	-0.109 ± 0.025
AAGAGGTA	-0.272 ± 0.035
GTGTCACA	0.436 ± 0.011
CCTCGCAC	0.396 ± 0.032

Sequence	PBM E-score of 8-mer
CGAGAGTA	0.0304 ± 0.018
CCCACCTC	0.251 ± 0.043
ATAACACA	0.35 ± 0.028
GCACGCGC	0.216 ± 0.095
GATGAGGC	-0.112 ± 0.027
ACGCCCAT	0.0516 ± 0.054
CGGACAAA	-0.0576 ± 0.039
ACACCCGA	0.41 ± 0.0072
CTTAGCAC	0.364 ± 0.0057
AGGTGATA	0.428 ± 0.015
CCTCGTTC	0.0141 ± 0.013
GTCACGCA	0.279 ± 0.017
GGTGACAA	0.459 ± 0.011
TACCTTGA	0.01 ± 0.065
CAGCATGA	-0.154 ± 0.015
CAACACCC	0.433 ± 0.012
TCTGCGAA	0.202 ± 0.04
TAAATGTA	-0.0999 ± 0.021
ACGCCACT	0.285 ± 0.013
GCTAACAC	0.417 ± 0.0044
ATGCCCGC	0.031 ± 0.012
CCCACCCA	0.185 ± 0.054
AATGTCAT	-0.162 ± 0.031
ATGTGCCC	-0.0447 ± 0.038

Sequence	PBM E-score of 8-mer
ACTGACTC	0.0022 ± 0.0015
ATCTCCGG	0.0811 ± 0.031
TCGTGTCA	0.294 ± 0.0086
TGTGCAAA	0.225 ± 0.033
GACTCACA	0.313 ± 0.038
ACACATTC	0.38 ± 0.022
AATGGCCT	-0.0378 ± 0.026
CCTTGCGA	0.183 ± 0.056
GCCTGCAC	-0.0663 ± 0.051
GTGCTAAA	0.384 ± 0.026
ATTAGGAG	-0.247 ± 0.041
CGGGGCTA	-0.315 ± 0.0072
ACAAGGTG	0.425 ± 0.0045
GACAATTA	0.029 ± 0.11
ACTCTTTC	0.0551 ± 0.015
ATCACCAC	0.113 ± 0.004
AGTGTCTA	0.17 ± 0.024
GTTCACTA	-0.0482 ± 0.02
CTGACACA	0.356 ± 0.022
CTCGACAC	0.3634 ± 0.0018
CTTGGAAC	-0.26 ± 0.046
CTGTCACA	0.358 ± 0.01
AGAGTGAT	0.231 ± 0.039
CGGCGACA	0.296 ± 0.018

Sequence	PBM E-score of 8-mer
GGATACAA	0.0747 ± 0.011
ATGCGATA	0.0476 ± 0.028
AGTGAGGA	0.246 ± 0.028
CAGGTGCA	0.265 ± 0.028
GTCACACA	0.409 ± 0.03
ATTGACAC	0.418 ± 0.0052
AACCTTCG	-0.0878 ± 0.018
GTGATAAC	0.395 ± 0.0074
AGCTAGCG	0.0935 ± 0.042
GAGCGCGA	0.279 ± 0.053
ACAATCAG	-0.0516 ± 0.0027
GCTGACAC	0.386 ± 0.039
TGTGCTAA	0.26 ± 0.011
CACCTTGA	0.367 ± 0.042
CACACCCA	0.421 ± 0.02
ATGTTGGG	-0.0592 ± 0.0084
AGAGGGCC	-0.194 ± 0.097
GTTTACGA	0.0241 ± 0.021
ACACCCCT	0.385 ± 0.013
AAGGTGAA	0.187 ± 0.0077
GTAGGTGA	0.379 ± 0.023
AGTGCGAC	0.341 ± 0.024

— the supplement of paper PMC4166925
